TDP1 cell noCPT – qHTS for Inhibitors of human tyrosyl-DNA phosphodiesterase 1 (TDP1): qHTS in cells in absence of CPT; DT40 Tdp1-/- hTDP1 cells, no CPT, ATP luminescence, 48 h; Potency, µM (highest dose often 46.2 µM), without a hit: at the highest dose activity change, negative = growth inhibition, most hits filed as inhibitors; 15% of 420,000 active; AID 686978, 2013; note: nearly all actives have a fitted effect of over 55% in size
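Camptothecin absent (DMSO only). Human TDP1-complemented DT40 knockout cells, 400 cells/well, 37 °C for minimum 48 hr; ATP measured via CellTiter-Glo, 30 min dark incubation, luminescence.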
VP16 counter – counter-screen for ROR gamma inhibitors: Gal4-VP16 reporter. Drosophila S2 Gal4-VP16 UAS-luciferase, luminescence, 20 h. Potency, µM (highest dose often 53.6 µM), for inactives: at the top dose activity, negative = inhibition, usual class: inhibitors. 3.5% of 310,000 active;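 note: Gal4-VP16 expression switched on by copper sulfate through the metallothionein promoter; nearly all actives have a fitted effect of over 50% in size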
TDP1 inh – TDP1 (human) enzyme inhibition; AID 485290; Potency, µM (highest dose often 130 µM), for the others: top-dose activity change, negative = inhibition, most hits filed as inhibitors; Q9NUW8; 0.28% of 350,000 active; recombinant TDP1, AlphaScreen DNA substrate cleavage; note: nearly all actives have a fitted effect of over 40% in size
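Here, a 5' biotin and 3' phosphotyrosine-FITC DNA oligonucleotide reports Tdp1 activity: intact substrate bridges AlphaScreen beads, while cleavage leaves a 3' phosphate and drops signal. All incubations at room temperature.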
DT40 TDP1 CPT – growth inhibition of DT40 Tdp1-/-;hTDP1 cells with camptothecin (screen for TDP1 inhibitors) | Potency, µM (highest dose often 46.2 µM), inactives show top-dose activity change, negative = growth inhibition, hits mostly inhibitors | AID 686979 | 12% of 420,000 active | chicken DT40 Tdp1-/-;hTDP1 cells + 20 nM CPT, ATP luminescence, 48 h; note: nearly all actives have a fitted effect of over 55% in size
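Chicken DT40 Tdp1-/- cells complemented with human TDP1, 400 cells/well, exposed to compounds plus 20 nM camptothecin for at least 48 h at 37 C; viability read as ATP content by CellTiter-Glo luminescence.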
RORg inh – blocks mouse ROR gamma transcriptional activity; P51450; Drosophila S2 Gal4-RORgamma UAS-luciferase reporter, 20 h; 5.4% of 310,000 active; AID 2551; Potency, µM (top dose mostly 53.6 µM), for the others: top-dose activity change, negative = inhibition, most hits filed as inhibitors; note: nearly all actives have a fitted effect of over 60% in size
Target sequence (P51450 whole entry, looked up, the tested form may be a part): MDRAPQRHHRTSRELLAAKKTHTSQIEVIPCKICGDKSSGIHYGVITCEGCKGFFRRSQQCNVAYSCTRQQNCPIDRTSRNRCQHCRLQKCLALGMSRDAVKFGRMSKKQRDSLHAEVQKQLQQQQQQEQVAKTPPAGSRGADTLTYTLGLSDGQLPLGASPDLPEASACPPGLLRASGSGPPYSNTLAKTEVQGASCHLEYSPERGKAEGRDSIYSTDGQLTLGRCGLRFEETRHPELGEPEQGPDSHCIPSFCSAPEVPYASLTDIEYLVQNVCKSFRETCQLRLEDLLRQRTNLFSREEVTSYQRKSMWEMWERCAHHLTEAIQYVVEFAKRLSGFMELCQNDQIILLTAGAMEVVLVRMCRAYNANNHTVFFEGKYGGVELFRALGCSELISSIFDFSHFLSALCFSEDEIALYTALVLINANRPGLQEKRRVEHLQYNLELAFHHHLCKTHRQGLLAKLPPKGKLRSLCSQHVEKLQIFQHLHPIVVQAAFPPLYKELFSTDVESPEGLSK
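Luciferase reporter read in Schneider cells carrying Gal4-RORγ (mouse) and UAS-Photinus luciferase; cells given compound 1 h before 700 uM copper sulfate induction, then incubated 20 h at ambient temperature.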
* = called active by the depositor; u = inconclusive; x = not tested or not shown; [ ] = dose if it differs, or a comment. Rows were chosen to be rich in hits. Some 19% of all compounds tested hit in one or more screens of this group. Calls come from the whole dose curve; as a rule, active = well fitted curve in the direction sought with a large enough effect; inconclusive = small, poorly fitted or top-dose-only effect, or another doubt; inactive = no such curve, though single readings can be large; an effect the other way counts as inactive or inconclusive. % is set by controls: 0 for no effect and ±100 for the full control effect; potency is the fitted concentration of half-maximal effect.

SMILES	TDP1 cell noCPT	VP16 counter	TDP1 inh	DT40 TDP1 CPT	RORg inh
CN1CCN(C2=Nc3c(Cl)cc(Cl)c4cccc2c34)CC1	21µM*	-11%	8%	u	-37%
CCc1cccc(NC(=O)c2cc(S(=O)(=O)N3CCCCC3)ccc2N2CCOCC2)c1	16µM*	x	x	21µM*	x
COCCN1C(=O)c2[nH]nc(-c3ccccc3O)c2C1c1ccc(OC)cc1 (configuration not stated)	-20%	1%	4%	-4%	-1%
CCOc1cc(C(=O)N(CC)CC(=O)Nc2ccc3c(c2)OCCO3)ccc1OC	-2%	x	1%	-12%	x
COc1ccc(-n2c(=S)[nH]c3cc(C(=O)N4CCN(c5ccccc5)CC4)ccc3c2=O)cc1	-30%	u	13%	-18%	10µM*
CC(c1ccon1)N(C)Cc1cn(C)nc1-c1cccc(Cl)c1 (configuration not stated)	16µM*	5%	x	u	-1%
FC(F)C(F)(F)c1cc(-c2ccccc2)n[nH]1	-10%	2%	x	7%	31%
COc1ccc(-c2cn(Cc3ccc(C(=O)c4ccccc4)cc3)nn2)cc1	7.3µM*	u	x	2.1µM*	u
O=C1COc2ccc(C(=O)CSc3nnc(NCc4ccccc4)s3)cc2N1	13µM*	14%	x	u	22%
CCO[C@H]1OC(C(=O)NCc2nc3ccccc3[nH]2)=C[C@@H](c2ccc(C(F)(F)F)cc2)[C@@H]1CCCO	16µM*	0%	9%	u	18%
CSc1ccc(C(=O)c2[nH]c(=O)[nH]c2C)cc1	-7%	-1%	10%[56.1 µM]	-10%	5%
CCCCC1CC1C(=O)Nc1ncc2c(n1)CC(C)(C)CC2=O (configuration not stated)	2%	-6%	-5%	u	3%
CS(=O)(=O)c1ccc(C(=O)NCC2(N3CCOCC3)CCCCC2)cc1	-15%	x	0%	6%	x
Cc1ccc(C)c(-n2c(-c3csc(C)c3)n[nH]c2=S)c1	-17%	5.6µM*	7%	-36%	3.2µM*
COc1ccc(-n2nc3ccc(N)cc3n2)cc1	u	x	x	16µM*	x
COc1cc(OC)nc(NC(=O)CN2CCN(c3ccc(F)cc3)CC2)n1	-16%	-4%	0%	-12%	-4%
Cc1cc(C)cc(NC(=S)NC(=O)CCN2C(=O)c3ccccc3C2=O)c1	u	4.5µM*	7%	-28%	3.5µM*
COc1cc(/C=N/NC(=O)c2cnccn2)ccc1O	-4%	3%	2%	6%	28%
C#CCOCCOCCOCCNc1nc(N2CCN(C(=O)Cn3cc(CCCN=C(N)N)nn3)CC2)nc(N2CCN(C(=O)Cn3cc(CC(C)O)nn3)CC2)n1 (configuration not stated)	-9%	x	x	-6%	x
CCC(C)NC(=O)COC(=O)c1ccccc1OCC(=O)Nc1ccc(Br)cc1 (configuration not stated)	u	-5%	3%	u	10%
CC(C)(C)n1ncc2c(=O)n(CC(=O)NCc3ccccc3)cnc21	6.5µM*	u	5%[56.1 µM]	8.2µM*	10µM*
COc1ccc(Cn2c(C(C)C)nc3sc4ccccc4c(=O)c3c2=O)cc1	12µM*	-4%	0%	u	-13%
CCc1ccc(-n2c(SCC(=O)c3ccc4c(c3)NC(=O)CO4)nc3ccccc3c2=O)cc1	21µM*	-1%	1%	u	2.5µM*
COc1ccc2nc(SCC(=O)NC3CCCCC3C)[nH]c2c1 (configuration not stated)	9.2µM*	x	1%	16µM*	x
CC(C)(C)c1ccc(Cn2nnc3c(=O)[nH]c(C4CCCN(C(=O)c5cccs5)C4)nc32)cc1 (configuration not stated)	u	-1%	x	16µM*	u
SMILES	TDP1 cell noCPT	VP16 counter	TDP1 inh	DT40 TDP1 CPT	RORg inh
CCCc1nn2c(=O)cc(COC(=O)c3ccccc3NC(=O)C3CCCCC3)nc2s1	u	x	6%	u	x
CC1=CC(C)C(=O)N(CCN2CCOCC2)C(C)=C1 (configuration not stated)	-6%	x	x	4%	x
C[C@H](CO)N1C[C@H](C)[C@@H](CN(C)S(=O)(=O)c2ccc(C#N)cc2)OCc2cnnn2CCCC1=O	-6%	x	x	1%	x
Cc1nn(C2CCS(=O)(=O)C2)c(Cl)c1/C=C/C(=O)OCC(=O)c1c[nH]c2ccccc12 (configuration not stated)	u	-23%	0%	u	u
COC(=O)c1ccccc1NC(=O)COC(=O)c1ccccc1N=Nc1ccc(N(C)C)cc1	16µM*	-6%	11%	16µM*	29%
Cc1cc(NC(=O)COC(=O)c2ccc([N+](=O)[O-])cc2Cl)no1	10%	x	2%	5%	x
CC(=O)Nc1ccc(S(=O)(=O)NNC(=O)C2CCCCC2)cc1	10%	-16%	4%	-18%	-38%
CC1C[N+](=C2C=C(N3CCOCC3)CC(C)(C)C2)CC(C)O1 (configuration not stated)	-3%	-4%	-1%	29%	3%
O=Cc1ccc(N2N=C(c3ccccc3)CC2c2ccccc2)cc1 (configuration not stated)	-21%	8%	x	-3%	-16%
COc1ccc(Cl)cc1NC(=O)CN(C)C(=O)c1cc(-c2ccncc2)nc2ccccc12	15µM*	x	6%	23µM*	x
Cc1ccc2c(c1)-n1c(nc3cc(C)ccc3c1=O)C(Cc1ccccc1)NC2=O (configuration not stated)	x	x	2%	x	x
O=S(=O)(NCCc1csc2nc(-c3ccccc3)nn12)c1ccc(Cl)s1	u	x	-5%	-22%	x
CCCCN1C(=O)c2[nH]nc(-c3ccccc3O)c2C1c1ccc(OCc2ccccc2)cc1 (configuration not stated)	u	x	7%	18µM*	x
Cc1ccc(Cl)cc1NC(=O)c1sc(-n2nc(C)c(Cc3ccc4c(c3)OCO4)c2C)nc1C	2.9µM*	x	4%	u	x
O=S(=O)(c1c(F)cccc1F)N1CCN(S(=O)(=O)c2c(F)cccc2F)CC1	x	x	0%	x	x
COc1cccc(OC)c1C(=O)Nc1ccnn1C	4%	8%	x	30%	2%
O=C1c2ccccc2C(=O)N1C(CO)C(O)c1ccc([N+](=O)[O-])cc1 (configuration not stated)	8%	-1%	x	9%	-12%
O=C(CC1(O)C(=O)N(Cc2cccc3ccccc23)c2ccccc21)c1cccnc1 (configuration not stated)	0.82µM*	u	-4%	0.92µM*	17%
Cc1cc(-n2c(C)cc(C(=O)CSc3ncnc4ccccc34)c2C)no1	1.2µM*	5µM*	9%	1.8µM*	u
Nc1nc(N2CCN(C/C=C/c3ccccc3)CC2)nc2ccccc12	u	-7%	4%	21µM*	-41%
O=C(O)C1CSC(c2ccco2)N1 (configuration not stated)	7%	-10%	x	5%	1%
CC(C)(C)OC(=O)[C@H](Cc1ccccc1)NC(=O)c1nc[nH]c1C(=O)NCc1ccccc1	-30%	16µM*	10%	u	11µM*

From PubChem BioAssay
